JMJD2A Tudor inh = qHTS Assay for Inhibitors of JMJD2A-Tudor Domain; AlphaScreen JMJD2A-Tudor / H3K4me3 peptide binding; Potency, µM (doses to about 114 µM), for inactives: at the highest dose activity change, negative = inhibition, most hits filed as inhibitors; hit rate 4.4% among 390,000; also: potency is read from the fitted curve at half-maximal effect; % is scaled to controls: 0 for no effect and ±100 for the full control effect; nearly all actives have a fitted effect of over 50% in size
Six1-Eya2 inh = qHTS Assay for Inhibitors of the Six1/Eya2 Interaction; AlphaScreen GST-Six1/His-Eya2 binding, biochemical; stronger effect = lower value; activity change, % (no concentration beside the values); hit rate 0.56% among 360,000; in the data active = activity change below about -65%; inconclusive = mostly about -30% to -63%; also: % is scaled to controls: 0 for no effect and ±100 for the full control effect
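AlphaScreen luminescence read after one hour at 37 °C in darkness. Pin-transferred compounds met GST-Six1 and His-Eya2 protein (5X stock 250 nM/500 nM) plus glutathione donor and Ni-chelate acceptor beads (5X, 50 ug/mL).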
G9a block = qHTS Assay for Inhibitors of Histone Lysine Methyltransferase G9a; Potency, µM (doses to about 102 µM), inactives show at the highest dose activity, negative = inhibition, usual class: inhibitors; hit rate 8.8% among 350,000; G9a H3K9 monomethylation, AlphaScreen, 2 h; Histone-lysine N-methyltransferase EHMT2 (Homo sapiens), Q96KQ7; also: potency is read from the fitted curve at half-maximal effect; % is scaled to controls: 0 for no effect and ±100 for the full control effect; nearly all actives have a fitted effect of over 75% in size
Target sequence (Q96KQ7 913-1193 limits assumed): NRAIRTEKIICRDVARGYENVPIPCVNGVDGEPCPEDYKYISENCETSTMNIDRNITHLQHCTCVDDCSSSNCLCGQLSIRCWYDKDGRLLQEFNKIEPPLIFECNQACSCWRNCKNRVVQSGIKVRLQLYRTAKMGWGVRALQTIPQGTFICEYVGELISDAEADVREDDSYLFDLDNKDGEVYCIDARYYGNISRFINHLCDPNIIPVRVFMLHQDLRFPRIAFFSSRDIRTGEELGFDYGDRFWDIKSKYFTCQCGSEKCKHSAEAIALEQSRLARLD
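Quantitative HTS format: methyltransferase activity on a biotin-tagged H3K9 peptide is measured by AlphaScreen, using a rabbit anti-monomethyl-H3K9 antibody with streptavidin donor and anti-IgG acceptor beads. Final levels are 20 nM enzyme, 500 nM peptide, 20 uM SAM; 2 h RT.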
BAZ2B block = qHTS Assay for Inhibitors of BAZ2B | AlphaScreen BAZ2B-H3K14Ac peptide displacement | Potency, µM (titrated, usually from 114 µM), for inactives: at the top dose activity change, negative = inhibition, hits mostly inhibitors | hit rate 4.4% among 360,000 | AID 504333, 2011; also: potency is read from the fitted curve at half-maximal effect; % is scaled to controls: 0 for no effect and ±100 for the full control effect; nearly all actives have a fitted effect of over 60% in size
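In this displacement format the biotinylated H3(5-23) peptide acetylated at Lys14 serves as ligand at 50 nM, with BAZ2B at 50 nM in PBS pH 7.4 containing 0.01% Tween-20. Donor and acceptor beads are 10 ug/mL final.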
CtBP-E1A blk = qHTS Assay for Inhibitors of the CtBP/E1A Interaction; AlphaScreen GST-E1A/His-CtBP binding, 1536-well; stronger effect = lower value; CtBP / adenovirus E1A interaction (AlphaScreen); AID 651724, 2012; hit rate 0.49% among 340,000; activity change, % (concentration not given with the values); in the data active = activity change below about -65%; inconclusive = mostly about -30% to -63%; also: % is scaled to controls: 0 for no effect and ±100 for the full control effect
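In 5 uL wells, 23 nL compound meets equimolar GST-E1A and His-CtBP (5X stock 125 nM each) for 2 h, 37 °C. Beads (5X, 50 ug/mL) then 1 h, 37 °C, dark.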
HP1b binding inh = HTS for Inhibitors of HP1-beta Chromodomain Interactions with Methylated Histone Tails; Chromobox protein homolog 1 (Homo sapiens), P83916; AlphaScreen HP1-beta / biotin-H3K9me3 peptide binding; Potency, µM (top dose mostly 114 µM), for inactives: at the highest dose activity change, negative = inhibition, usual class: inhibitors; hit rate 0.56% among 390,000; AID 540317, 2011; also: potency is read from the fitted curve at half-maximal effect; nearly all actives have a fitted effect of over 70% in size
Target sequence (P83916 whole entry, looked up): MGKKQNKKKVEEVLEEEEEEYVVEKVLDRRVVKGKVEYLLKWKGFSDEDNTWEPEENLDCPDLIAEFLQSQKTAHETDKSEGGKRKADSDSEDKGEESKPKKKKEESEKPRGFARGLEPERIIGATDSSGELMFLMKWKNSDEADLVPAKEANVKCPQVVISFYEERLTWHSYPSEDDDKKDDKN
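Compound inhibition of the preformed complex between 50 nM HP1-beta and 50 nM biotinylated H3K9me3 peptide was read by AlphaScreen. Buffer was PBS pH 7.4 with 0.01% Tween-20. Incubations ran 30 min at room temperature, with 10 ug/mL donor/acceptor beads.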
Numbers without * were called inactive; ? = inconclusive; / = no result shown; ! = not confirmed by another sample; [ ] = dose if it differs, or a comment. An excerpt weighted towards active compounds, which were near 10% of everything screened. Unless noted, calls follow the shape of the dose curve; as a rule, active = well fitted inhibition curve with a large enough effect; inconclusive = small, poorly fitted or top-dose-only effect; inactive = no such curve, though single readings can be large or run the other way.

SMILES	JMJD2A Tudor inh	Six1-Eya2 inh	G9a block	BAZ2B block	CtBP-E1A blk	HP1b binding inh
Cc1noc(C)c1NC(=O)N(C)C[C@@H]1Oc2c(NC(=O)c3ccncc3)cccc2C(=O)N([C@H](C)CO)C[C@@H]1C	35µM*	1	/	/	-1	4%
C=CCNCCOCCOc1ccc(C)cc1[N+](=O)[O-]	3.2µM*	5	22µM*	?	0	-20%
CCOc1ccc(CCNC(=O)c2sc3nc4n(c(=O)c3c2C)CCCC4)cc1OCC	-14%	/	-35%[59 µM]	56µM*	/	71%
COCC(C)NCc1cccc(C)c1 (stereo not given)	1%	3	8%[0.501 µM]	-10%	15	53%
Cc1ccc(CN2CCCn3nc(C(=O)NCCc4cccc(C)c4)cc3C2=O)cc1	-17%	/	7%[59 µM]	-8%	/	22%
CN1C(=O)C(O)(CC(=O)/C=C/c2ccco2)c2cc(Br)ccc21 (stereo not given)	-35%	-1	35µM*	-28%	-8	8%
c1ccc(Cc2ccc(OCCn3cncn3)cc2)cc1	4%	-1	-34%	-2%	5	47%
COCCNC(=O)COC(=O)CSCc1nc2ccccc2s1	-15%	8	79µM*	9%	-2	19%
N=C(N)c1ccc(OCCCCCOc2ccc(C(=N)N)cc2)cc1 (tested in a mixture with another compound)	/	/	20%[12.7 µM]	/	/	/
Cc1ccc(S(=O)(=O)NC2=C(N3CCN(c4ccccc4F)CC3)C(=O)c3ccccc3C2=O)cc1	8.9µM*	-5	-8%[0.501 µM]	10µM*	-5	14µM*!
CCCCCC(=O)Nc1nc(C)c(-c2csc(Nc3cc(Cl)ccc3C)n2)s1	?	-2	?	?	/	-11%
COc1ccc(-c2csc(Nc3ccc(C)cn3)n2)cc1	-29%	-4	20µM*	?	-6	-13%
Cc1ccc(-n2ccc(=O)c(C(=O)Nc3ccc(S(=O)(=O)Nc4nccs4)cc3)n2)cc1	-26%	-10	-20%	?	-8	19%
CCOc1ccc(C(=S)N2CCOCC2)cc1OC	-8%	12	?	-3%	-2	-15%
Nc1nnc(SCC(=O)c2ccco2)s1	-7%	-1	9%[0.501 µM]	2%	8	21%
COc1ccc2c(c1)C(NC(C)=O)C(=O)N2C (stereo not given)	-3%	-1	?	-2%	15	62%
CCc1ccccc1NC(=O)CCCSc1nc(-c2ccco2)cc(C(F)(F)F)n1	-11%	/	11%[59 µM]	-3%	/	17%
CC(C)CN(C(=O)COC(=O)c1cnccn1)c1c(N)n(Cc2ccccc2)c(=O)[nH]c1=O	-5%	-4	?	-5%	5	30%
CCOc1ccc2nc(SCC3CC3(Cl)Cl)[nH]c2c1 (stereo not given)	3%	1	45µM*	-19%	4	31%
CCN1CCN(c2c(C(=O)c3ccc(OC)cc3)cnc3ccccc23)CC1	-11%	1	50µM*	-10%	2	61%
CCC(C)NC(=O)c1ccc2c(c1)nc1n2CCCCC1 (stereo not given)	-13%	/	1%[59 µM]	1%	/	9%[57 µM]

Bioassay records as filed in PubChem BioAssay.
